Most compounds without a hit are left out; they make up all but 14% or so of the library.
HCMV antiviral: qHTS Assay for inhibitors of the human cytomegalovirus (HCMV); HFF cells, HCMV-luciferase reporter, 72 h; active compounds read low; activity change, negative = inhibition, % at 57.5 µM; hit rate 4.5% among 410,000; AID 1259415, 2018; in the data active means activity change below about -60%; inconclusive means no clear call, values can overlap the other calls; inactive means above about -39%
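Steps: HFFs plated, 16 h 37C; compounds added; HCMV-luciferase added to MOI 1 PFU/cell; 72 h 37C; OneGlo reagent, 5 min room temperature; luminescence read, normalized to controls.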
Sm TGR block: qHTS Assay for the Inhibitors of Schistosoma Mansoni Peroxiredoxins; Schistosoma mansoni thioredoxin glutathione reductase (TGR), Q962Y6; Potency, µM (series often up to 114 µM), for the others: at the highest dose activity change, negative = inhibition, actives largely listed as inhibitors; purified TGR, DTNB reduction, TNB absorbance 405 nm; hit rate 3% among 360,000; further: potency means the concentration at half of the fitted maximal effect; nearly all actives have a fitted effect of over 60% in size
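Kinetic colorimetric format: TGR-catalysed, NADPH-driven DTNB reduction monitored via TNB absorbance. Enzyme dispensed at 20 nM; compound exposure 15 min at room temperature before reaction start.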
Pf growth 48h: Primary qHTS for delayed death inhibitors of the malarial parasite plastid, 48 hour incubation; P. falciparum luciferase growth in erythrocytes, 48 h; Potency, µM (highest dose often 28.7 µM), for inactives: at the top dose activity change, negative = inhibition, hits mostly inhibitors; hit rate 5.9% among 310,000; further: potency means the concentration at half of the fitted maximal effect
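Parasite viability was followed by luminescence of a genomically integrated firefly luciferase. Cultures held 0.1% parasitemia at 2% hematocrit (final), incubated under 5% CO2 at 37 C.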
FBPA Giardia inh: qHTS Assay for Inhibitors of Fructose-1,6-bisphosphate Aldolase from Giardia Lamblia. Potency, µM (doses to about 59.6 µM), inactives show at the top dose activity, negative = inhibition, hits mostly inhibitors. hit rate 0.71% among 290,000. A8B2U2. purified Giardia FBPA; further: potency means the concentration at half of the fitted maximal effect; nearly all actives have a fitted effect of over 55% in size
Target sequence (A8B2U2 whole entry, looked up): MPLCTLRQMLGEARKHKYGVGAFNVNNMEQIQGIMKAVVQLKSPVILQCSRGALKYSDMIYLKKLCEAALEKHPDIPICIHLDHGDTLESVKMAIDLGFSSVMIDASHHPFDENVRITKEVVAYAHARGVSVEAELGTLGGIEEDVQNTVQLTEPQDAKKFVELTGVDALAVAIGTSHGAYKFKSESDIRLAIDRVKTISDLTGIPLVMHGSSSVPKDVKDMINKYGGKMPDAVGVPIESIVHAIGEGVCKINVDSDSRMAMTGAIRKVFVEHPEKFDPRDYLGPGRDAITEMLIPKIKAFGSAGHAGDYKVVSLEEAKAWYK
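Giardia FBPA (40 nM reagent) was preincubated 10 min at RT with compound (up to 57.5 uM final), then substrate plus GAPDH/TPI/NAD/arsenate coupling system with diaphorase/resazurin was added; resorufin fluorescence (525/598 nm) was read after 20 min.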
Pf growth 96h: Primary qHTS for delayed death inhibitors of the malarial parasite plastid, 96 hour incubation; Potency, µM (highest dose often 28.7 µM), inactives show at the highest dose activity change, negative = inhibition, most hits filed as inhibitors; P. falciparum luciferase reporter growth, 96 h; hit rate 6.9% among 320,000; further: potency means the concentration at half of the fitted maximal effect
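Infected RBCs, 2% Hct / 0.05% parasitemia final; luciferase-reporter P. falciparum; cpd 96 h, 37 C, 5% CO2; luciferase detection reagent; luminescence.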
An asterisk follows results filed as active; ? = inconclusive; · = not tested or not shown; [ ] = dose if it differs, or a comment. Unless noted, the call rests on the fitted dose curve; in most records, active means well fitted curve in the direction sought with a large enough effect; inconclusive means small, poorly fitted or top-dose-only effect, or another doubt; inactive means no such curve, though single readings can be large; an effect the other way counts as inactive or inconclusive. On the % scale 0 is the no-effect control and ±100 the full control effect.

SMILES | HCMV antiviral | Sm TGR block | Pf growth 48h | FBPA Giardia inh | Pf growth 96h
COc1cccc(C(=O)Nc2ccc(NC(=O)C3CC3)cn2)c1 | 112.7 | -20.1% | 151.8% | -0.6% | 8.28µM*
CCOC(=O)c1cc(NC(=O)c2cnccn2)cc(C(=O)OCC)c1 | -92.5* | -0.4% | 30.5% | -3.3% | 25.6%
Cc1ccccc1CN1CC2=C(CCN(Cc3ccccc3)C2=O)N2CCN=C12 | -99.3* | · | · | · | ·
Cc1ccc(C2=NC(C)(C)N=C2SCC(=O)Nc2ccc(Cl)cc2)cc1 | -25.4 | ? | · | -7.1% | 4.15µM*
COc1cc(C(c2nnnn2C2CCCC2)N2CCN(C)CC2)cc(OC)c1OC (centres undefined) | -10.7 | -5.1% | 0.5% | 3.1% | 61.5%
COc1ccc(-c2nn(-c3ccccc3)cc2C(=O)NC2CCC(C)CC2)cc1 (centres undefined) | -16.6 | -2.3% | -14.2% | · | 24.0%
O=C1/C(=C\c2cc([N+](=O)[O-])ccc2O)SC(=S)N1Cc1ccc(Cl)cc1 | -76.8* | -7.0% | ? | -0.2% | 16.0%
CCOc1ccc(Cc2nc(-c3nonc3N)no2)cc1OCC | 19.7 | -0.1% | -9.5% | -2.8% | 1.47µM*
CCCSc1nc(NCc2ccco2)c2c3c(sc2n1)COC(C)(C)C3 | -36.1 | -19.4% | ? | -12.8% | ?
COc1cc(C(=O)O[C@H]2CC(C)=CC[C@@]3(C)CC[C@@](O)(C(C)C)[C@H]23)ccc1O | 16.5 | 7.5% | ? | -4.8% | ?
CCC(=O)Oc1ccc(C/C(=N\O)c2ccc(O)cc2O)o1 | -7.6 | 7.94µM* | -0.4% | 0.5% | ?
CCOC(=O)CCCCCC(=O)Nc1ccc2c(c1)C(=O)N([C@H](C)CO)C[C@@H](C)[C@@H](CN(C)S(=O)(=O)c1ccc(C)cc1)OCCCC[C@H](C)O2 | 12.5 | · | · | · | ·
CCOC(=O)c1c(C)[nH]c(C)c1C(=O)COC(=O)/C=C/c1cccc(C(F)(F)F)c1 | -13.6 | -2.4% | 14.7µM* | -2.1% | ?
O=C1C=C(c2ccccc2)C(=O)N1Nc1ccccc1 | 30.3 | 14.1µM* | · | -6.5% | 14.2%
CCC(C)c1ccc(C(C)NC(=S)NC2CCCCC2)cc1 (centres undefined) | -73.1* | 16.4% | 7.38µM* | ? | 9.28µM*
Cc1ccnc(S(=O)(=O)Cc2ccc([N+](=O)[O-])cc2)n1 | 41.8 | ? | 4.9%[0.00184 µM] | 3.3% | ?
Fc1ccc(-n2nnnc2-c2cnc(-c3cccs3)nc2C(F)(F)F)cc1 | -86.2* | -27.0% | ? | -11.1% | 5.22µM*
C#CCOCCOCCOCCNc1nc(N2CCOCC2)nc(N2CCN(C(=O)CCCCCCCCCCNC(=O)Cn3cc(CCCCCN)nn3)CC2)n1 | -20.9 | ? | 3.7µM* | · | ?
O=C(COc1ccccc1)NCC(=O)N1CCCC(C(F)(F)F)C1 (centres undefined) | -5.1 | · | · | · | ·
COc1ccc(-c2c[n+](CC(=O)N3c4ccccc4Sc4ccccc43)c3n2CCC3)cc1 | -34.2 | -1.6% | 2.62µM* | 2.3% | 1.65µM*
CCOC(=O)c1cnn(CCOC(=O)c2ccc(F)cc2)c1NC(=O)c1ccc(F)cc1 | -15.1 | -3.0% | 6.2% | 5.2% | 36.8%
CNC(=O)CSc1nnc(-c2ccco2)n1-c1ccccc1 | -0.8 | -1.3% | 5.1% | 6.2% | 56.1%
COC(=O)C1=C(c2ccc(OCc3ccccc3)cc2)C[C@@H]2CC[C@H]1N2C(=O)NCc1ccc(C(C)(C)C)cc1 | -7.1 | · | · | · | ·
CC(C)[C@H](NC(=O)CCCn1nnc2ccccc2c1=O)C(=O)O | 15.2 | 39.8µM* | 34.3% | 3.7% | 44.7%
Cc1ccc2[nH]c(CSc3nnc(NC(=O)COc4ccccc4)s3)cc(=O)c2c1 | -18.7 | 4.5% | · | · | ·
SMILES | HCMV antiviral | Sm TGR block | Pf growth 48h | FBPA Giardia inh | Pf growth 96h
CCN(CC)S(=O)(=O)c1ccc(Nc2nc3ccccc3n3nnnc23)cc1 | -3.2 | 3.1% | 4.65µM* | -1.5% | -2.5%
CC(C)Sc1nnc(NC(=O)c2ccc3c(c2)OCO3)s1 | 81.2 | 1.6% | 117.1% | · | 183.9%
COc1cc(OC)cc(C(=O)Nc2cc3c(cc2N2CCCCC2)n(C)c(=O)n3C)c1 | 17.0 | -0.2% | · | · | ·
Cc1c(NC(=O)C(C)Oc2ccc(Br)cc2Cl)c(=O)n(-c2ccccc2)n1C (centres undefined) | ? | 9.0% | 1.2% | · | 3.3%
c1ccc(-c2ccccc2OCCN2CCCC2)cc1 | 6.5 | -3.0% | 6.1% | ? | 13.1µM*
COc1cc(NC(=O)c2cccnc2Sc2ccc(C)c(C)c2)cc(OC)c1OC | -35.1 | -0.8% | ? | -2.6% | 10.4µM*
COc1cccc(-n2c(SCC(=O)Nc3sc4c(c3C(N)=O)CCC4)nc3ccccc3c2=O)c1 | -4.1 | -16.5% | 4.15µM* | -0.9% | -0.6%
CCS(=O)(=O)Nc1cccc(C(=O)O)c1 | · | -4.0% | -4.9% | 3.6% | 0.0%
CC(C)[C@H](CO)Nc1nc(Nc2ccc(Cl)c(C(=O)O)c2)c2ncn(C(C)C)c2n1 | -18.5 | 18.0% | ? | -2.4% | ?
c1ccc(-c2nnc(SCC3CCCCO3)nc2-c2ccccc2)cc1 (centres undefined) | ? | 9.0% | -13.0% | 4.6% | -18.4%
c1ccc(-c2cn(-c3ccccc3)c3[n+]2CCS3)cc1 | ? | -18.0% | ? | 6.6% | ?
Cc1ccc(OCC(=O)N(c2ccccn2)C2CCCCC2)c(C)c1 | 2.9 | 0.7% | ? | 0.6% | 7.38µM*
Cc1ccc(OCC(=O)NCCO)cc1C | -38.8 | 0.0% | · | 4.3% | 1.31µM*
CC1CCC(C(C)C)C2=C1C(C#N)(C#N)C(C#N)(C#N)C(c1ccccc1)N2 (centres undefined) | ? | 5.01µM* | ? | -25.6% | -0.5%
O=C(NCc1ccc(F)cc1)c1cc(C2CCCN(C(=O)c3cccs3)C2)on1 (centres undefined) | -5.0 | · | · | · | ·
O=C(c1ccco1)N1CCN(c2nc(C3CC3)nc3sc4c(c23)CCCC4)CC1 | · | 39.8µM* | 9.28µM* | 6.0% | -20.8%
COCCNC(=S)N/N=C/c1ccc(N2CCOCC2)cc1 | -96.9* | -17.5% | 79.2% | -12.9% | 88.0%
CC(=O)Nc1ccn(C2OC(C(COC(C)=O)NC(=O)C(CCCCNC(=O)OCc3ccccc3)NC(=O)OC(C)(C)C)C(OC(C)=O)C2OC(C)=O)c(=O)n1 (centres undefined) | · | · | · | 3.1% | ·
O=Cc1ccc(C(=O)OCC(=O)NCc2ccco2)cc1 | 26.5 | · | · | · | ·
COC(=O)[C@]1(C#N)[C@H](C)C(=O)N(Cc2ccccc2)[C@@H]1/C=C/c1ccccc1 | -9.6 | · | · | · | ·
C/C(=N\NC(=O)c1ccccc1N)c1ccc(NC(=O)Cc2ccccc2)cc1 | 48.9 | -29.0% | 9.28µM* | 0.2% | -17.9%
CN(C)c1cc[n+](CC(=O)Nc2cc(C(F)(F)F)ccc2Cl)cc1 | -5.3 | ? | 1.65µM* | -0.7% | 0.828µM*
COc1cccc(C=NNc2nnc(NN=Cc3cccc(OC)c3OC)c3ccccc23)c1OC | 122.4 | · | · | · | ·
CSc1nc(N)c2c3c(sc2n1)CN(C)CC3 | 28.7 | -23.8% | · | -12.0% | 4.65µM*

High-throughput results: PubChem, National Center for Advancing Translational Sciences (NCATS)
